# Experimental data taken from ChEMBL document CHEMBL4513216, “Probing the Open Global Health Chemical Diversity Library for Multistage-Active Starting Points for Next-Generation Antimalarials” (ACS Infect Dis, 2020).
# About 2,700 (4%) of roughly 68,000 compounds showed an effect of 50% or more. Only a selection was taken, and strong results are over-represented in it overall.
# System: Plasmodium berghei
# Assay: Screen against P. berghei liver stage (PbLuc), transformed with Luciferase, at 2uM
# Assay type: functional, HepG2
# Conditions: tested at 2 uM
row,Structure (SMILES),INHIBITION [%]
1,CCN1C[C@@H]2[C@@H](OC)CCN(C(=O)c3cc(C)nn3CC)[C@@H]2C1,66.46
2,CC(=O)N1CC[C@@H]2CN(Cc3ccncc3)S(=O)(=O)[C@@H]2CC1,-66.17
3,CCn1c(C2CCN(C(=O)c3ccc4cc[nH]c4c3)CC2)n[nH]c1=O,-9.71
4,CCc1ncc(C(=O)NCCNc2ccncc2)s1,-23
5,Cc1nc(COCc2cnc3n2CCN(CC2CCC2)C3C)cs1 (centres undefined),25.35
6,Cc1cc(Cn2cc(C(C)Cc3ccc4c(c3)OCO4)nn2)n[nH]1 (centres undefined),49.88
7,CN(Cc1ccc(F)cc1)CC1(O)CCN(C(=O)c2cccs2)C1 (centres undefined),-27.04
8,CCN1CCN(C(=O)c2nc(C)n(-c3ccccc3Cl)n2)CC1,-18.67
9,O=C(c1ccco1)N1CCCC2(CCN(c3nncs3)C2)C1 (centres undefined),-56.25
10,CC(C)CN(C)Cc1nc2c(cnn2C)c(=O)[nH]1,-29.44
11,CCN(Cc1cccc(Cl)c1)Cc1ncc(C(C)(C)C)o1,81.59
12,CC(=O)N(Cc1noc(C)n1)C1CCN(CC(=O)N(C)C2CC2)C1 (centres undefined),-3.97
13,CN(C)c1nccc(N(C)C2CCOCC2)n1,19.59
14,O=C(CS(=O)(=O)c1ccc(Cl)cc1)NC1CCCc2ccccc21 (centres undefined),44.37
15,CCn1ncc(CN2CCc3c(nc(-c4cccnc4)[nH]c3=O)C2)c1C,54.82
16,O=C(O)c1cc2c(nc1-c1ccncc1)CCN(C1CCOC1)CC2 (centres undefined),-6.71
17,CS(=O)(=O)N1CCN(C(=O)c2cncs2)CC(C(N)=O)C1 (centres undefined),-33.32
18,CS(=O)(=O)NCCNC(=O)Cc1ccc(Br)s1,12.55
19,COc1ccc(CC(=O)N2CCCC(n3nc(C)cc3C)C2)cc1 (centres undefined),52.87
20,Cc1ccc(CN(C)C(C(=O)O)c2ccc3c(c2)OCO3)o1 (centres undefined),-39.01
21,CCn1c(CN2CCC(O)(C(=O)OC)CC2)nc2c(F)cccc21,54.32
22,Cc1cc(C[S+]([O-])CC(=O)NCc2cccc(Cl)c2)no1 (centres undefined),-11.2
23,c1cnn(CC2CN(CCCOc3ccc4c(c3)OCO4)CCO2)c1 (centres undefined),-14.46
24,COc1cc(C(=O)NS(=O)(=O)c2cccc(C#N)c2)cc(OC)c1C,-15.28
25,c1ccc(OC2CCCC2)c(CNC2CCc3ncnn3C2)c1 (centres undefined),-12.48
26,O=C(c1ccc(F)cc1F)N1CCN(C(=O)C2CCCCC2)CC1,16.54
27,Cc1ccc(F)cc1C(=O)OCC1CCCN1C(N)=O (centres undefined),5.48

row,Structure (SMILES),INHIBITION [%]
1,Cc1cccc(CN2CCOC3(CCCN(CC(=O)N(C)C)C3)C2)n1 (centres undefined),-25.4
2,O=C(Nc1nc(-c2ccccc2)ns1)N1CCC(CO)CC1,7.72
3,Cn1cc(CN(C(=O)c2ccc(O)c(Cl)c2)C2CC2)cn1,-33.15
4,O=C1[C@H]2CN(Cc3ccccc3)C[C@H]2CN1c1cncnc1,37.15
5,CC(C)Cc1cc(NC(=O)c2n[nH]c3ccccc23)n(C)n1,64.16
6,CCc1nnc(CNC(=O)CCN2CCN(c3cccc(C)c3)CC2)s1,-27.19
7,CC(C)N(C)CCC(=O)N1CCCC(c2ccc(C(=O)O)cc2)C1 (centres undefined),-1.98
8,Cc1cc(O)ccc1-c1cc(-c2cnn(C)c2C2CC2)c(C#N)c(N)n1,7.06
9,CCOC[C@H]1CC[C@H]2[C@H](CCN2C(=O)c2ccncc2F)O1,0.82
10,Cc1nccc(NCc2cncc3c2CCN(CC2CC2)C3)n1,25.86
11,COc1nc2ccn(CCNc3cc(C)ccn3)c(=O)c2cc1C#N,55.39
12,O=c1c(=CS(=O)(=O)Nc2ccc(Cl)cc2)[nH]c(=O)n2cccc12,50.52
13,COCCC1(CNC(=O)NCC2CCCS2)CCCC1 (centres undefined),55.39
14,CCS(=O)(=O)c1ccc(N2CCC(NC(=O)NC(C)CO)CC2)cc1 (centres undefined),7.85
15,CC(C)C(=O)NC1COC2(CCN(C(=O)c3cccnc3)CC2)C1 (centres undefined),9.53
16,COc1cccc(C(=O)Nc2ccc(OCCC(N)=O)cc2)c1OC,-20.19
17,Cc1cnc(N)c(C(=O)C2CCN(C(=O)c3cnc(C)nc3C)CC2)c1,69.08
18,Cc1cc(NC(=O)NCC(C)N2CCOCC2)n(C)n1 (centres undefined),25.53
19,Cc1c(C(=O)NCCC(=O)N2CCCC2)cccc1-c1ccccn1,59.67
20,CCOCC1c2c(cnn2CC2CC2)CCN1Cc1nccs1 (centres undefined),26.64
21,CCN(Cc1nccn1C)C(=O)c1ccc(NCc2ccccc2)nc1,8.89
22,Cc1ccc(C2CCCCCN2CCNS(C)(=O)=O)o1 (centres undefined),48.21
23,Nc1cc2c(nn1)CCN(C(=O)c1csc(-c3ccccc3)n1)C2,29.13
24,CC(C)NC(=O)C1CN(C(=O)Nc2ccccc2)CC12CCOCC2 (centres undefined),47.1
25,Cc1oc(-c2nc(C#N)c(N(C)C)o2)cc1S(=O)(=O)N1CCCC1,-20.66
26,COCCN1CC2(CCCN(C(=O)NCc3ccccc3)C2)CCC1=O (centres undefined),13.53
27,CN1CCN(C2COC3(CCN(Cc4ccsc4)CC3)C2)CC1 (centres undefined),-0.38
